For 69 sequences, z-score results are on record in PubChem BioAssay AID1508600 (Functional Genomics Laboratory (NCATS/FGL), 2020).

The whole screen tested about 53,000 sequences, of which about 3,700 (7%) were called active.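 How the source made its calls: active means gene knockdowns whose robust z-score for IL-1 alpha signal is at least 2 or at most -2, so actives lie on both sides; inactive means the rest.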 The entries come from a sample that favours actives as a whole.

The nature of this experiment: Components of the Cytosolic LPS Sensing Pathway: Gene Identification via Genome-wide siRNA Screen.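 Further: robust z of the log signal after scaling to non-targeting control siRNA wells of the plate.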 The settings on record: RAW264.7 macrophages, IL-1a HTRF, actives lie on both sides, screened at 100 nM (by protocol), cells primed 5 h with Pam3CSK4 first. The gist of the method:
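Cells (RAW264.7, 1×10^4 per well) were transfected with siRNA at 100 nM and cultured 48h at 37 degrees C. Pam3CSK4 was added for 5 hours; LipidA transfection followed for 24 hour. IL-1a was then measured by HTRF.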
(TR-FRET usually uses a lanthanide donor and a delayed reading to cut background.)
Consider GGAGCUGCUUUCAAAGCUGTT against Ccdc136, for which the z-score is -0.831 (inactive).
The same measure for GGGACUUUGUAAACAGUUUTT against Eci2: 1.61 (inactive).
The same measure for GGAGAAAGAUGGCAUAAUGTT against Slitrk6: -0.595 (inactive); for GGCCUUAGUAUUCUGCCUCTT against Nuak1: 0.395 (inactive).
As for CGUUUUUGUCUAGUUUGAATT against Macrod2, the figure is -1.08 (inactive); as for GGGUAACAGUGGUGAACCUTT against Col1a1, 2.08 (active); as for GGUGACAAAGGUGUUAGAATT against Itpkc, -0.252 (inactive).
For GGCUACAAGGAGAAGUUUGTT against Traf3, the z-score was 2.02 (active).
The same measure for GGAAUCCUGGAUUGAGGAATT against Rhod: 0.394 (inactive); for GGCCAUCCAGAAUUACAUGTT against Vash2: 1.08 (inactive); for GGCUGAGAAACUGGAUGAATT against Rem1: -0.143 (inactive).
Regarding GGAGUUGUGAAUUUCUCGUTT against Sri, the z-score was -0.198 (inactive).
As for GCUGGUGAUGACGUGUAUCTT against Slc32a1, the figure is 0.357 (inactive); as for GGUAACUGGGAAUUGUGUUTT against Vti1a, 0.812 (inactive); as for CGAGAUUAUCAGUCAAUUGTT against Tex24, 2.02 (active).
Consider GGGUUCAUUUCUCAAAAUUTT against Nol7, for which the z-score is -0.831 (inactive).
The same measure for GGGUGACAGGGCAUGAGAATT against Macroh2a3: 0.611 (inactive); for GGGACAGAAAGGAAAGACUTT against Ndufb4: 0.0331 (inactive).
The same measure for GGACCCUUAGGAAAUGUGCTT against S100a10: -1.13 (inactive); for GCAGGAUCCUGAAACCAUGTT against Lrrc14: -2.09 (active).
As for GCUUAUGUUUCUGCCACUCTT against Olfr1136, the figure is 0.124 (inactive); as for CCAUGGUCAUCCCGAUGUUTT against Olfr1454, 0.171 (inactive); as for GCCACUAAAUCCUGUUUCCTT against Ydjc, -0.0858 (inactive).
Turning to CCAAGGGUUAAGUCUUCAUTT against Zranb1, the z-score was 0.738 (inactive).
As for GGGCCUCAUCUUUGUGGUATT against Arf5, the figure is 0.359 (inactive); as for GGUGUCAUGAUGGAGCUGATT against Crygc, 0.862 (inactive).
On to GCUUCUUGAAAGUACAUUGTT against Nae1, for which the z-score is 0.386 (inactive).
As for GCUAACGAAGGUAGUGUACTT against Gtpbp8, the figure is 3.34 (active); as for GCUUCAGACGUAAUUUACUTT against Morc1, 0.751 (inactive).
GCCAAAUCUACUGUUAUUUTT against Fam174a: the z-score was 1.06 (inactive).
As for GCGACUCCCACAUACUCAGTT against Muc19, the figure is -0.215 (inactive).
In the case of GCAUCGUCCUCCAAAGAUUTT against Sf3b1, the z-score was -3.01 (active).
With GGAGGAAAAGGCAAUCGUUTT against Mtg2, the z-score is 0.359 (inactive).
The same measure for GGAAGACAGGCAUAAAAAATT against Slc41a2: -1.38 (inactive); for GGUGCAACCAGUGUGUGAUTT against St6galnac6: 4.22 (active); for GCCCUUUGGAAGAAUACUCTT against Golt1b: -1.12 (inactive).
As for GGCUAUACCUUGGUAGAUATT against Parvg, the figure is -1.19 (inactive); as for GCAAUGUGUAUCAGCCGACTT against Gprc5b, 3.38 (active).
As for GCUAUAGAUUCCUCUGCCATT against Olfr1098, the figure is -0.525 (inactive).
GGGCAAAGGAAAUGGAAUCTT against Eif5: the z-score is 2.33 (active).
As for GGUUAGUUCCUUAAAUUCCTT against BC016579, the figure is 1.21 (inactive); as for GGUUUUACUGUAGACCUUUTT against Hnrnpa1, 0.542 (inactive); as for GCAAGGUCAAUCAAUCGUATT against Taar1, 0.548 (inactive).
As to GGUAGAUUAUAGCAAAAUGTT against Ik, the z-score is -2.23 (active).
As for GGUUUAGCUGCAUUAAAAGTT against Lrrc27, the figure is 0.956 (inactive); as for GGACAAGCAAGGUCAAUCATT against Taar1, -1.11 (inactive).
As for GGUACUGAGGUGAGCCUCUTT against Myocd, the figure is -2.45 (active); as for GGAGUCCCAGGACAUGAAATT against Pou5f1, 0.333 (inactive); as for GGCUUUAGCAGAUGAGCGATT against Sptbn4, -0.0568 (inactive).
As for GGCCGGUGCCUUUUAUUCUTT against Spib, the figure is 3.26 (active); as for GGCUUAUUGGAAGAGGACGTT against Ier5, 0.559 (inactive); as for UCUCCUACCUAUGCACAUATT against Panx2, -0.925 (inactive).
For the sequence GGUCUUAAAGCAUGAGAAGTT against Med8, the z-score was 0.541 (inactive).
With CGAACAGAAACAGUUAUUATT against Gbp2, the z-score is 1.01 (inactive).
The same measure for GGAUCUUUCCUGAUUUAUATT against Ggt5: 0.989 (inactive).
Consider GGGUGAAAAUGGCAUUGUUTT against Col1a2, for which the z-score was 0.56 (inactive).
As for GGGAUCCUCUUGACAUUCCTT against Epdr1, the figure is 3.87 (active); as for GGAGAAAGCAGAAAUUGAATT against Mfap1a, -1.31 (inactive); as for GCUCAUCCAUUACGAGUUGTT against Dusp18, 0.878 (inactive).
As for GGAUGUCAACAUUCGAGAUTT against Tmem231, the z-score was 0.993 (inactive).
The same measure for GGAAUGAGAAGAGAGGAUCTT against Rpp25: -0.239 (inactive); for GGAUUUCCUUGGUUCUUUUTT against Mylip: 0.145 (inactive).
Turning to CCCUAGUGCAGUGAUAACUTT against 1700016D06Rik, the z-score is 0.938 (inactive).
Regarding GGAAGUCAAGCAUAUUGCCTT against Sntb2, the z-score is 3.04 (active).
As for CCAGAAGUGAUCGCCUCUUTT against Zfp300, the figure is 1.16 (inactive); as for CCUACGUGAUCAACAAGCATT against Fxn, 0.682 (inactive); as for CCCACAGCUCUGACAUUUUTT against Fbxo6, -0.315 (inactive).
The same measure for GCUUAUAAGAGUCUAUCUUTT against Stam: -0.217 (inactive).
As for CCAUAUACCCUUGAAUUCCTT against Tmem185b, the figure is 0.154 (inactive).
